Screening data: PubChem, National Center for Advancing Translational Sciences (NCATS)
CHX counter: affects cycloheximide protein synthesis inhibition readout, counter-screen. AID 2314. max response, %. hit rate 12% among 300,000. cell reporter, cycloheximide protein synthesis inhibition counterscreen; in the data active = max response mostly above about 13%, no sharp cut-off; inactive = mostly below about 14%; note: read at 38.3 µM for the half of the compounds with a filed dose
Shiga inhibitor: inhibitors of Shiga toxin in Vero cells; Vero cells, Shiga toxin protein synthesis inhibition reporter; inhibition, % at 38.7 µM; hit rate 9.2% among 290,000; AID 2315; in the data active = inhibition mostly above about 28%, no sharp cut-off; inactive = mostly below about 43%
Pf growth 96h: P. falciparum growth inhibition at 96 hour, primary screen for plastid delayed-death inhibitors; P. falciparum luciferase reporter growth, 96 h; Potency, µM (highest dose often 28.7 µM), actives largely listed as inhibitors; hit rate 6.9% among 320,000; AID 504834
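Two-generation exposure (96 h) targets delayed-death phenotype. Reporter parasites carrying integrated firefly luciferase, in red cells at 2% hematocrit and 0.05% parasitemia final, kept at 37 C, 5% CO2; luminescence loss indicates inhibition.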
NS1 function inh: influenza NS1 inhibition; Potency, µM (titrated, usually from 46.1 µM); hit rate 0.4% among 270,000; AID 2326; calls by dose curve; note: actives are rising curves; nearly all actives have a fitted effect of over 50% in size
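Compounds were scored for reversing the slow growth caused by influenza A NS1 in S. cerevisiae, measured by optical density at 600 nm. Assay medium contained 2% galactose at pH 6.0; NS1-free yeast of the same strain were the positive control.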
Pf growth 48h: P. falciparum growth inhibition at 48 hours (one generation); hit rate 5.9% among 310,000; P. falciparum luciferase growth in erythrocytes, 48 h; Potency, µM (titrated, usually from 28.7 µM), usual class: inhibitors
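In quantitative HTS format, infected erythrocytes bearing luciferase-reporter parasites were treated for a single generation at 37 C. Luminescence after adding detection reagent served as the growth measure.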
Numbers stand for hits; . = inactive; ? = inconclusive; / = no result shown. Most compounds without a hit are left out; they make up all but 21% or so of the library. Unless noted, calls come from the whole dose curve; as a rule, active = well fitted inhibition curve with a large enough effect; inconclusive = small, poorly fitted or top-dose-only effect, or another doubt; inactive = no such curve, though single readings can be large or run the other way.

SMILES | CHX counter | Shiga inhibitor | Pf growth 96h | NS1 function inh | Pf growth 48h
O=C1CCCC/C1=C/Nc1ccc2c(c1)OCO2 | 30.5 | 109.4 | . | . | .
CCCNS(=O)(=O)c1ccc(CCC(=O)Nc2cc(Cl)ccc2Oc2ccccc2)cc1 | . | . | . | . | 13µM
O=C(Nc1ccc2[nH]c(=O)[nH]c2c1)c1c(F)c(F)c(F)c(F)c1F | . | . | ? | / | .
Cc1c(-c2cccc(NC(=O)c3cccs3)c2)nc2ncccn12 | . | . | ? | . | ?
Cc1ccc(C2/C(=C(/O)c3cnn(-c4ccccc4)c3C)C(=O)C(=O)N2CCN2CCOCC2)o1 (configuration not stated) | 56 | 75 | / | . | /
CCn1cc(/C=C/c2cc[n+](C)cc2)c2ccccc21 | . | . | 0.208µM | . | 0.37µM
C=CCNC(=O)COc1cc(C)ccc1C | . | . | . | . | .
COc1ccccc1NC(=O)c1sc2nc3n(c(=O)c2c1C)CCC3 | . | . | ? | . | .
Cc1cc(C(=O)N2CCCC(CO)(Cc3ccc(F)cc3)C2)c(C)o1 (configuration not stated) | . | . | ? | . | .
Cc1cc(C)c2ccc(N)nc2c1O | . | . | . | . | 4.1µM
CCOC(=O)c1cc(NC(=O)CN2CCCC2)cc(C(=O)OCC)c1 | . | . | . | ? | .
N/C(CN1CCCC1=O)=N\OC(=O)c1ccccc1Cl | 26 | . | ? | . | .
CCCn1c(SCC(N)=O)nnc1-c1ccco1 | . | . | . | . | .
CCOc1nc(NCCO)nc(Nc2ccccc2F)n1 | 17 | . | . | . | .
CC(C)Oc1ccc(CCC(=O)NNC(=O)c2ccccc2C(=O)O)cc1 | . | . | . | . | .
C=CCN(CC=C)CC(O)Cn1c2ccccc2c2ccccc21 (configuration not stated) | . | . | ? | . | 5.9µM
Cc1ccc(NC(=O)/C=C2\NC(=O)CS2)cc1 | 45 | 62 | . | . | .
CC(C)(C)C(=O)NC(n1cnc2c(N3CCOCC3)ncnc21)C(Cl)(Cl)Cl (configuration not stated) | . | . | . | . | ?
O=C(N/N=C/c1cc([N+](=O)[O-])ccc1O)c1ccc2c(c1)OCCO2 | 17.6 | . | . | . | .
Cc1ccccc1CN1CCN(C(=O)c2ccc(F)cc2)CC1 | . | . | . | . | .
COc1ccc(-c2nc(NC(=O)C3=NN(c4cccc(C)c4)C(=O)CC3)sc2C)cc1 | 17 | . | ? | / | ?
CC(=O)Nc1sc(NC(=O)c2ccc(Cl)cc2)nc1-c1cccs1 | . | . | . | . | .
CS(=O)(=O)N(CC(=O)Nc1ccc2c(c1)OCO2)c1ccc(Cl)cc1 | 36 | 116 | . | . | .
COC(=O)c1[nH]c2cc(C)ccc2c1NC(=O)CN1CCCc2ccccc21 | 48 | . | ? | . | ?
O=C(O)c1ccccc1OCc1ccccc1Br | . | . | . | / | .
SMILES | CHX counter | Shiga inhibitor | Pf growth 96h | NS1 function inh | Pf growth 48h
CC(O)CNc1nc2sc3c(c2c(=O)n1CCc1ccccc1)CCCCC3 (configuration not stated) | 18 | . | . | . | 12µM
C=CCNc1oc(-c2ccc(OC)cc2)nc1C#N | 42.6 | 78.3 | . | . | .
Cc1ccc(C)n1-c1nccc(-c2cccs2)n1 | . | . | ? | . | .
O=S(=O)(Nc1cccc(-c2cn3c(n2)SCC3)c1)c1ccccc1 | . | . | . | . | .
Cc1ccc(C(=O)Nc2sc(C(=O)N(C)C)c(C)c2C#N)cc1 | . | . | . | . | .
COc1ccc(C2(c3ccc(OC)cc3)NC(=O)N(CC(=O)NC(C)C)C2=O)cc1 | . | . | . | . | .
Cc1sc2c3ccsc3ccc2[n+]1C | . | . | . | / | .
COc1ccc(C2=NN3C(C2)c2ccccc2OC3c2cccs2)cc1 (configuration not stated) | 58.9 | 62.5 | ? | . | .
CCN(CC)S(=O)(=O)c1ccc(Cl)c(NC(=S)NC(=O)C2CCCC2)c1 | / | / | ? | / | 13µM
COc1cc(C(=O)Nc2cc(C)c(OCC(=O)N3CCOCC3)c(C)c2)cc(OC)c1OC | . | . | 13.1µM | . | ?
O=C(NC(=S)NNC(=O)c1cccs1)c1ccco1 | 29.1 | . | ? | . | ?
O=C(O)c1ccc(N/N=C/C(Br)=C/c2ccccc2)cc1 | 25 | . | . | . | .
COCCNC(=O)c1cccc(OC2CCN(Cc3ccc(C(C)C)cc3)CC2)c1 | . | / | . | . | .
CC1(C(=O)NCCN2CCOCC2)C=CCN1C(=O)c1ccccc1 (configuration not stated) | 26 | 41 | . | . | .
CC(C)(C)OC(=O)N1CCC(c2c(C(=O)NCC3CCN(C4CCCC4)C3)cnn2-c2cccc(Cl)c2)CC1 (configuration not stated) | . | . | . | . | ?
CN(Cc1cccnc1)Cc1cn[nH]c1-c1ccc(-c2ccccc2)cc1 | 6.6 | . | . | . | ?
Cc1nn2c(-c3ccc(S(=O)(=O)N4CCN(CCO)CC4)o3)nnc2c2ccccc12 | . | . | 10.4µM | . | 9.28µM
CCNC(=O)NC(=O)C(C)Sc1ccc2c(c1)OCCO2 (configuration not stated) | . | . | / | . | .
COc1cccc(-n2nc(C(=O)NCC3CCCO3)c3ccccc3c2=O)c1 (configuration not stated) | . | . | 3.7µM | . | .
Cc1cc(C(=O)COC(=O)C2=COCCO2)c(C)n1-c1cccc(F)c1 | / | / | . | / | .
Cc1ccc(C(=O)OCC(=O)NCc2ccco2)cc1 | . | . | . | . | /
OC(c1ccccc1)C1CN(Cc2ccccc2)CCC1(O)c1ccccc1 (configuration not stated) | . | . | . | . | 0.74µM
CN1CCO[C@H](c2ccccc2)c2ccccc2C1 | / | / | . | / | .
O=C(COc1c(Br)cc(Br)c2cccnc12)N1CCCCC1 | . | . | . | / | .
O=C(Nc1ccc(Cl)cc1)N(Cc1nc2ccccc2c(=O)[nH]1)Cc1cccs1 | . | . | 3.3µM | . | 15µM
SMILES | CHX counter | Shiga inhibitor | Pf growth 96h | NS1 function inh | Pf growth 48h
COc1ccc(OC)c(N/C(=N/C(=S)Nc2ccccc2)Nc2nc(C)cc(C)n2)c1 | . | . | ? | . | ?
Cc1ccc(NS(=O)(=O)c2cccc(C(=O)N/N=C/c3ccc4c(c3)OCCO4)c2)c(C)c1 | 14 | . | ? | . | .
Cc1occc1C(=O)Nc1cc(C(C)(C)C)on1 | 29 | 70 | / | . | .
COc1ccccc1N(C(=O)c1cncc(Br)c1)c1nc(-c2ccc(C)cc2)cs1 | . | . | 7.38µM | . | ?
Cc1ccc(NC(=O)C2C3C=CC4(O3)C2C(=O)N(CCN2CCOCC2)C4C(=O)NC2CCCCC2)cc1C (configuration not stated) | . | . | ? | . | .
COc1ccc(/C=C/c2nc(C#N)c(NCCN(C)C)o2)cc1OC | . | . | . | . | .
Cc1ccc(SCc2nn(C)c(Cl)c2C=O)cc1 | 42 | 57 | . | / | .
CC(C)n1cc(CN2CCCC(CO)(Cc3cccc(Cl)c3)C2)cn1 (configuration not stated) | . | . | ? | . | ?
OC(CNC1CCCC1)COc1ccc(Cl)cc1 (configuration not stated) | . | . | . | . | 15µM
C/C(=N\NC(=O)c1ccc(=O)[nH]n1)c1cccnc1 | . | . | . | . | .
O=C(c1cc2c(s1)CCCC2)N1CCN(C(=O)C2CCCO2)CC1 (configuration not stated) | . | . | / | . | .
CCc1ccc(CNC(=O)C2CCC(=O)N(CCc3ccc(Cl)cc3)C2)nc1 (configuration not stated) | . | . | . | . | .
CCCCOc1ccc(N2CC(C(=O)NCCc3ccc(OC)c(OC)c3)CC2=O)cc1 (configuration not stated) | . | . | 11.7µM | / | .
O=c1[nH]cc(S(=O)(=O)N2CCCc3ccccc32)c(=O)[nH]1 | / | / | . | / | .
Cc1ccc(CNS(=O)(=O)c2ccccc2[N+](=O)[O-])cc1 | 29 | . | . | . | .
Cc1cccc2cc(CN(Cc3ccco3)C(=O)c3cccs3)c(=O)[nH]c12 | . | . | 9.3µM | . | 10µM
CC(C(=O)NCC1CCCCC1)N1CCN(S(=O)(=O)c2cccs2)CC1 (configuration not stated) | / | / | ? | / | 9.28µM
